# Experimental data from PubChem BioAssay (EPA / NIEHS).
# Several values for one entry are separate records, joined by “and”; a condition that tells them apart may be missing. Identical values can stand only once. Records with an inconclusive call do not appear. Activity calls are given as the source filed them. How the source made its calls, unless noted: active means hit-call score of the fitted dose curve at least 0.9, where 1 is the maximum; inconclusive means response in the unintended direction; inactive means score below 0.9.
# Key:
# [1] = CCTE_Mundy_HCI_iCellGluta_NOG_NeuriteLength: CCTE's Neurite Outgrowth Assay in iCellGluta cells for Neurite Length, Mundy Lab (AID 2284318)
# Outline: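 Automated high-content imaging of betaIII-tubulin (Alexa Fluor-488) and Hoechst-stained cells gave neurite length, normalized to the DMSO baseline.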
# [2] = VALA_MIGHUV2_CellCount: Viability Assessment in the VALA Sciences human Umbilical Vein Endothelial Cell Migration (MIGHUV) Assay, Area of Scratch Wound after Recovery (AID 2284314)
# Outline: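 Viability read-out: Hoechst-stained nuclei counted by fluorescence imaging after a 24 h recovery period in fixed, scratched HUVEC plates. Compound was dosed within 30 min of scratching at six concentrations (triplicate); DMSO at 0.1 % served as baseline.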
# [3] = VALA_MIGHUV2_Bcatenin: VALA Sciences human Umbilical Vein Endothelial Cell Migration (MIGHUV) Assay, Nuclear Translocation of beta-Catenin after Recovery (AID 2284315)
# Outline: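 Nuclear beta-catenin imaged by immunofluorescence with Hoechst counterstain in fixed HUVEC, 24 h after scratch wounding and chemical addition. Six-point concentration-response in triplicate; activity scored as signal increase over 0.1% DMSO vehicle.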
# [4] = VALA_MIGHUV2_WoundArea: VALA Sciences human Umbilical Vein Endothelial Cell Migration (MIGHUV) Assay, Area of Scratch Wound after Recovery (AID 2284316)
# Outline: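 Wound-area endpoint read by fluorescence imaging of Hoechst-stained nuclei after a 24 h recovery period following scratch of HUVEC monolayers (9000 cells/well). Chemicals dosed within 30 min post-scratch, triplicate 6-point series, 0.1% DMSO vehicle; Cytochalasin D positive control.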
# [5] = system: IYD (gene 389434); test: CCTE_GLTED_hIYD: CCTE's human Iodotyrosine Deiodinase (xIYD) Inhibition Assay, Great Lakes Toxicology and Ecology Division (GLTED) Lab (AID 2284317);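 further: cell-free human IYD enzyme made in baculovirus insect cells; iodide freed from monoiodotyrosine measured by cerium arsenite color change at 420 nm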
# Outline: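 Deiodination of MIT by insect-cell-produced human IYD is measured after a 3 h incubation with test chemical. Free iodide passes through a Dowex column and accelerates Sandell-Kolthoff Ce4+ reduction, read at 420 nm; run in triplicate.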
# [6] = CCTE_Deisenroth_5AR_NBTE_donor: CCTE's 5alpha-reductase NanoBRET Target Engagement Assay […], Deisenroth Lab (AID 2284319; active means hit-call score of the fitted dose curve at least 0.9, where 1 is the maximum; inactive means score below 0.9); conditions: actives raise or lower the signal
# Outline: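 In this secondary endpoint, donor luminescence from SRD5A2-NanoLuc in transfected HEK293T flags artifacts. Test chemical (10 nM - 29.9 uM) is present five hours, tracer the last two; mock-tracer wells run plate-matched; data fitted bidirectionally against DMSO.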
# [7] = CCTE_Deisenroth_5AR_NBTE_acceptor: CCTE's 5alpha-reductase NanoBRET Target Engagement Assay - Autofluorescence Screen, Deisenroth Lab (AID 2284321; active means hit-call score of the fitted dose curve at least 0.9, where 1 is the maximum; inactive means score below 0.9;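 further: compound fluorescence in the acceptor channel under 460 nm excitation flags autofluorescence artifacts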); conditions: actives raise or lower the signal
# Outline: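 Acceptor fluorescence intensity was read as an artifact-detection endpoint. Test chemicals at an assumed nominal 100 uM were excited at 460 nm across three independent runs. Activity was fitted bidirectionally against DMSO.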
# [8] = system: SRD5A2 (gene 6716); test: CCTE_Deisenroth_5AR_NBTE_ratio: CCTE's 5alpha-reductase NanoBRET Target Engagement Assay - Ratio, Deisenroth Lab (AID 2284322; active means hit-call score of the fitted dose curve at least 0.9, where 1 is the maximum; inactive means score below 0.9); conditions: actives raise or lower the signal
# Outline: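 HEK293T cells transiently expressing an SRD5A2-NanoLuc fusion (20 h post-transfection) were exposed to test chemical (10 nM - 29.9 uM, 8 points) for 3 h, then testosterone tracer for a further 2 h. Acceptor/donor BRET ratio was fitted bidirectionally against DMSO baseline.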
# [9] = VALA_TUBHUV_Agonist_CellCount: Viability Assessment in the VALA Sciences human Umbilical Vein Endothelial Tubule Formation (TUBHUV) Agonism Assay (AID 2284309)
# Outline: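 Viability endpoint by fluorescent imaging of fixed nuclear/CD31-stained HUVEC–HDF co-cultures. Readout is cell count, fitted upward against 0.1% DMSO. Compound exposure was 72 h in 10 ng/ml VEGF, after 3-day co-culture priming.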
# [10] = VALA_TUBHUV_Antagonist_CellCount: Viability Assessment in the VALA Sciences human Umbilical Vein Endothelial Tubule Formation (TUBHUV) Antagonism Assay (AID 2284310)
# Outline: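 Read-out is imaged cell count after nuclear and CD31 staining, fitted against 0.1% DMSO vehicle. Compounds were added for 3 days, in 10 ng/ml VEGF assay medium, to HUVEC–HDF co-cultures pre-grown 3 days.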
# [11] = IUF_NPC4_neurite_length_120hr: Leibniz Research Institute for Environmental Medicine (IUF) 120-hour Neuronal Morphology Assay for Neurite Length (NPC4) (AID 2284302; active means hit-call score of the fitted dose curve at least 0.9, where 1 is the maximum; inactive means score below 0.9)
# Outline: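 Neurite length, the mean in um across TUBB3-stained neurons, is derived by skeletonization of high-content images after 120 h differentiation. Compound exposure, 7 concentrations plus solvent control, ran from plating of hNPC spheres on poly-D-lysine/laminin, with medium half-replaced on day 3.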
# [12] = IUF_NPC5_oligodendrocyte_differentiation_120hr: Leibniz Research Institute for Environmental Medicine (IUF) 120-hour Oligodendrocyte Differentiation Assay (NPC5) (AID 2284304);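 further: primary human fetal neural progenitor spheres plated to migrate and differentiate; share of O4-positive cells among Hoechst nuclei found by CNN image analysis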
# Outline: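 Oligodendrocyte differentiation was scored after 120 h as the O4-positive share of Hoechst-stained nuclei across the neurosphere migration area, using a trained convolutional neural network on high-content fluorescence images. Human fetal neural progenitor spheres were dosed from day 0, normalised to DMSO.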
# [13] = IUF_NPC4_neurite_area_120hr: Leibniz Research Institute for Environmental Medicine (IUF) 120-hour Neuronal Morphology Assay for Neurite Area (NPC4) (AID 2284305)
# Outline: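 Neurite area (pixels, nuclei excluded) of TUBB3-positive neurons from hNPC spheres differentiating 5 days under continuous exposure at 37 C, 5% CO2. High-content imaging; loss of signal versus DMSO control across 7 concentrations.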
# [14] = IUF_NPC2-5_cytotoxicity_72hr: Cytotoxicity Assessment at 72 hours in the Leibniz Research Institute for Environmental Medicine (IUF) Neural Progenitor Cell Migration and Differentiation Assay for Cytotoxicity (NPC2-5) (AID 2284306);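 further: LDH release into supernatant measured by resorufin fluorescence marking membrane damage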
# Outline: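 Membrane-integrity cytotoxicity at 72 h, read as LDH-driven resorufin fluorescence in supernatant. hNPC spheres from fetal cortex differentiate on coated plates in N2 medium, 37C, 5% CO2; seven serial compound concentrations plus solvent control (DMSO ≤0.1%).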
# [15] = IUF_NPC2-5_cytotoxicity_120hr: Cytotoxicity Assessment at 120 hours in the Leibniz Research Institute for Environmental Medicine (IUF) Neural Progenitor Cell Migration and Differentiation Assay (NPC2-5) (AID 2284307);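 on AC50: LDH released into supernatant as membrane damage marker via resorufin fluorescence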
# Outline: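 Sphere plating starts differentiation and exposure together at day 0. Compound solution is half-replaced on day 3. At 120 h, medium supernatant is taken for an LDH membrane-integrity read based on resazurin reduction to resorufin fluorescence.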
# [16] = IUF_NPC2-5_cell_number_120hr: Cell Number Assessment at 120 hours in the Leibniz Research Institute for Environmental Medicine (IUF) Neural Progenitor Cell Migration and Differentiation Assay (NPC2-5) (AID 2284308; active means hit-call score of the fitted dose curve at least 0.9, where 1 is the maximum; inactive means score below 0.9;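 further: count of Hoechst-stained nuclei in migration zone around plated human neural progenitor spheres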)
# Outline: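 hNPC spheres, one per well, PDL/laminin, N2 medium, 37C, 5% CO2. Dosing day 0 → half-medium change with fresh compound day 3 → fix 120 h. Readout: Hoechst+ nuclei count, migration area; 7 concentrations plus solvent control.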
# [17] = VALA_TUBIPS_Agonist_TubuleLength: VALA Sciences human iPS-derived Endothelial Tubule Formation (TUBIPS) Agonism Assay (AID 2284311)
# Outline: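 Agonist-mode readout is the gain in imaged tubule length versus DMSO baseline. It was measured by fluorescence high-content imaging 72 h after dosing human iPSC-derived endothelial cells.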
# [18] = IUF_NPC2-5_viability_120hr: Viability Assessment at 120 hours in the Leibniz Research Institute for Environmental Medicine (IUF) Neural Progenitor Cell Migration and Differentiation Assay (NPC2-5) (AID 2284312; active means hit-call score of the fitted dose curve at least 0.9, where 1 is the maximum; inactive means score below 0.9)
# Outline: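 Alamar blue resorufin fluorescence read after 5 days of differentiation, with compound present from day 0 and replenished at day 3. Primary hNPC spheres on laminin-coated plates, 37C; seven concentrations plus solvent control, fitted against DMSO.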
# [19] = system: TTR (gene 7276); test: CCTE_GLTED_hTTR_0.5uM: CCTE's human Transthyretin (hTTR) Inhibition Assay, with 0.5uM TTR, Great Lakes Toxicology and Ecology Division (GLTED) Lab (AID 2284320; active means hit-call score of the fitted dose curve at least 0.9, where 1 is the maximum; inactive means score below 0.9)
# Outline: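 Probe (ANSA) displacement from 0.5 uM human transthyretin was followed by fluorescence (ex 380, em 475) after a 2 h incubation with chemical. Activity was scored as signal loss and fitted positively relative to DMSO.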
# [20] = VALA_TUBIPS_Antagonist_TubuleLength: VALA Sciences human iPS-derived Endothelial Tubule Formation (TUBIPS) Antagonist Assay (AID 2284313)
# Outline: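 Tubule length was quantified by high-content imaging of CD31- and nuclear-stained cells, with 0.1% DMSO as neutral and 100 uM suramin as inhibition control. Compounds were applied for 3 days, in 10 ng/ml VEGF, to cultures pre-grown 3 days.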
structure (smiles),measurement,setting,value
FC(F)(F)C(F)(F)C(F)(F)C(F)(F)C(F)(F)C(F)(F)I,outcome,[1],inactive
CCCCCCCCCC,outcome,[2],inactive
same,outcome,[3],inactive
same,outcome,[4],inactive
NC(=O)NN=Cc1ccc([N+](=O)[O-])o1,AC50,[5],74.4 µM (active)
CCCCCCCC/C=C\CCCCCCCC(=O)OC[C@@H](O)[C@H]1OC[C@H](O)[C@H]1O,outcome,[6],inactive
same,outcome,[7],inactive
same,outcome,[8],inactive
OCCNCCO,outcome,[9],inactive
same,outcome,[10],inactive
O=C(Cl)C(F)(F)C(F)(F)C(F)(F)C(=O)Cl,outcome,[1],inactive
CCCCCOC(C)=O,outcome,[6],inactive
same,outcome,[7],inactive
same,outcome,[8],inactive
Cn1cc[nH]c1=S,outcome,[11],inactive
same,outcome,[12],inactive
same,outcome,[13],inactive
same,outcome,[14],inactive
same,outcome,[15],inactive
same,outcome,[16],inactive
same,outcome,[9],inactive
same,outcome,[10],inactive
same,outcome,[17],inactive
same,outcome,[18],inactive
same,outcome,[2],inactive
same,outcome,[4],inactive
same,outcome,[1],inactive
O=S(=O)(O)c1ccc(N=Nc2c(O)ccc3cc(S(=O)(=O)O)ccc23)cc1,AC50,[6],36.5 µM (active)
same,outcome,[7],inactive
same,AC50,[8],61.8 µM (active)
c1ccc2cc3ccccc3cc2c1,outcome,[1],inactive
O=S(=O)(O)CCC(F)(F)C(F)(F)C(F)(F)C(F)(F)C(F)(F)C(F)(F)F,AC50,[19],5.35 µM (active)
Nc1ccn([C@@H]2O[C@H](CO)[C@@H](O)[C@@H]2O)c(=O)n1,outcome,[11],inactive
same,outcome,[13],inactive
same,AC50,[14],0.237 µM (active)
same,AC50,[15],0.0802 µM (active)
same,AC50,[16],0.743 µM (active)
same,outcome,[18],inactive
same,AC50,[1],741 nM (active) and 1.09 µM (active)
CCCCCCCCCCCCCCCCOS(=O)(=O)O,AC50,[5],32.7 µM (active)
CCN(CC)C(=S)SSC(=S)N(CC)CC,outcome,[17],inactive
same,outcome,[4],inactive
same,AC50,[6],50 µM (active)
same,AC50,[7],39.6 µM (active)
same,AC50,[8],50 µM (active)
CCCC(CCC)C(=O)O,AC50,[11],2180 µM (active)
same,AC50,[12],999 µM (active)
same,outcome,[13],inactive
same,AC50,[15],1400 µM (active)
same,AC50,[16],2210 µM (active)
same,outcome,[10],inactive
same,outcome,[17],inactive
same,AC50,[18],1030 µM (active)
same,outcome,[20],inactive
C[C@]12C=CC(=O)C=C1CC[C@H]1[C@@H]3C[C@@H](O)[C@](O)(C(=O)CO)[C@@]3(C)C[C@H](O)[C@@]12F,AC50,[1],19.8 µM (active)
OC(O)(C(F)C(O)(O)C(F)(F)F)C(F)(F)F,outcome,[1],inactive
FC(F)=C(F)C(F)(F)C(F)(F)C(F)(F)C(F)(F)C(F)(F)C(F)(F)F,outcome,[1],inactive
same,AC50,[19],62.1 µM (active)
